Assay results taken from PubChem BioAssay (NCATS).
Where “and” joins values, the source holds several entries; their conditions need not be identical. Identical values can stand only once. Inconclusive results are not listed. Entries that show only a call come without a potency. Calls of active or inactive are those of the source. Unless noted, the call rests on the fitted dose curve; in most records, active means well fitted curve in the direction sought with a large enough effect; inconclusive means small, poorly fitted or top-dose-only effect, or another doubt; inactive means no such curve, though single readings can be large; an effect the other way counts as inactive or inconclusive.

Experiments:
[1] = Cell Viability - NIH 3T3 (AID 541); conditions: NIH 3T3 cell viability, qHTS; activity change, negative = cytotoxicity: at 92.2 µM (top of the series);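 further: cells exposed to compound for 40 hours; nearly all actives have a fitted effect of over 25% in size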
Outline: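 Cells seeded at 1000/well, rested 5 hr at 37 °C, then dosed and incubated 40 hr at 37 °C. CellTiter-Glo added, 20 min room temperature, luminescence read. AC50 by Hill fit.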

[2] = Cell Viability - H-4-II-E (AID 543);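 further: cells exposed to compound for 40 hours; nearly all actives have a fitted effect of over 35% in size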
Outline: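 Cells seeded at 1500 per well and rested 5 hr; compounds added; 40 hr incubation at 37 °C; CellTiter-Glo added, 20 min at room temperature; luminescence read. Hill-equation fits gave AC50.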

[3] = Cell Viability - LYMP2-020 (AID 986); further: nearly all actives have a fitted effect of over 55% in size
Outline: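 Seed 2500 cells per well and incubate 5 hr at 37 C. Add compounds at a concentration series and incubate 24 hr at 37 C. Add CellTiter-Glo, wait 30 min at RT, read luminescence, and fit a Hill curve for AC50.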

[4] = target: Bile acid receptor (Homo sapiens) (UniProt Q96RI1); test: qHTS assay for small molecule agonists of farnesoid X receptor signaling (AID 588527; calls by dose curve); conditions: HEK293T FXR-UAS-bla, beta-lactamase ratio, 16 h; stronger effect = higher value
Outline: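 Read-out: beta-lactamase reporter fluorescence with CCF4 substrate in GeneBLAzer FXR-UAS-bla HEK293T cells, after 16 h compound exposure at 37 C. Response scaled between DMSO basal (0%) and chenodeoxycholic acid at 100 uM (100%).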

[5] = target: Peroxisome proliferator-activated receptor delta (Homo sapiens) (UniProt Q03181); test: qHTS assay for small molecule agonists of peroxisome proliferator-activated receptor delta signaling (AID 588534; calls by dose curve)
Outline: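 Agonist-mode qHTS; reporter cells, 5 hrs 37 C pre-incubation; compound titration, 18 hrs 37 C; CCF4 dye, 2 hrs RT; fluorescence read. EC50/efficacy via Hill fit.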

[6] = qHTS assay for small molecule antagonists of peroxisome proliferator-activated receptor delta signaling (AID 588535; active means well fitted inhibition curve with a large enough effect in the signal ratio, with a control signal flat, not every such curve was filed as active; the % refers to the signal ratio;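 on max response: cells co-treated with a PPAR-delta agonist as stimulator during compound exposure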); conditions: HEK293T PPARd-UAS-bla, beta-lactamase FRET ratio, 18 h; 460 nm channel
Outline: (§1)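 Titrations were run on PPAR-delta-UAS-bla HEK293T cells in charcoal/dextran-stripped serum, incubated 18 h at 37 C. CCF4 fluorescence (460/530 nm) after 2 h RT; Hill equation yields IC50 and maximal response.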

[7] = target: Peroxisome proliferator-activated receptor delta (Homo sapiens) (UniProt Q03181); test: as above
Outline: as §1

[8] = target: Peroxisome proliferator-activated receptor gamma (Homo sapiens) (UniProt P37231); test: qHTS assay for small molecule antagonists of peroxisome proliferator-activated receptor gamma signaling (AID 588537; active means well fitted inhibition curve with a large enough effect in the signal ratio, with a control signal flat, not every such curve was filed as active; the % refers to the signal ratio;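 further: reporter cells co-stimulated with 50 nM rosiglitazone agonist during compound treatment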)
Outline: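 Antagonist-mode β-lactamase reporter screen run as a titration series. HEK293 PPARγ-UAS-bla cells are stimulated with rosiglitazone (50 nM final) for 16 h, then CCF4 is read at 460/530 nm. Data are scaled between DMSO and rosiglitazone and fitted to the Hill equation.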

[9] = target: Thyroid hormone receptor beta (Homo sapiens) (UniProt P10828); test: qHTS assay for small molecule agonists of thyroid hormone receptor beta signaling (AID 588545; calls by dose curve)
Outline: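 Agonist-mode beta-lactamase reporter assay, HEK 293 cells, 2% charcoal/dextran FBS; cells plated 4 hrs, compound 18 hrs at 37 C, CCF4 2 hrs RT. Normalized to 10 nM T3 (100%) and DMSO (0%); Hill fit gives EC50, efficacy.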

[10] = qHTS assay for small molecule agonists of the antioxidant response element (ARE) signaling pathway (AID 651741; active means well fitted activation curve with a large enough effect in the signal ratio; the % refers to the signal ratio)
Outline: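 Beta-lactamase reporter under ARE control in HepG2 cells, 2,000 per well, was induced by 16 h compound treatment at 37 C. Read-out was fluorescence from LiveBLAzer B/G FRET substrate after 2 h at room temperature.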

[11] = qHTS assay for small molecule activators of the nuclear factor-kappa B (NF-kB) signaling pathway (AID 651749; active means well fitted activation curve with a large enough effect in the signal ratio; the % refers to the signal ratio); conditions: NF-kB-bla ME-180 cells, beta-lactamase FRET ratio, 16 h; stronger effect = higher value
Outline: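 Activation measured after 16 hr compound treatment at 37C, 5% CO2, of 2,000 ME-180 cells/well stably expressing an NF-kB response element–driven beta-lactamase reporter, via FRET-disruption fluorescence.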

[12] = qHTS assay for environmental chemicals that activate the Aryl hydrocarbon Receptor (AhR) signaling pathway (AID 651777); conditions: 1A2-DRE human hepatoma cells, luciferase, 24 h; activation: stronger effect = higher value; further: nearly all actives have a fitted effect of over 15% in size
Outline: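 Following a 24 hr incubation with test chemicals at 37 C and 5% CO2, 1A2-DRE human hepatoma cells received One-Glo reagent; after 30 min at room temperature, luciferase output reflected CYP1A2 induction via AhR.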

[13] = Cell Viability - LYMP2-001 (AID 921); further: nearly all actives have a fitted effect of over 70% in size
Outline: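 A lymphoblastoid cell line of human origin was treated with library compounds across a concentration series for 24 hours, and viable cell number was estimated from ATP-driven luciferase light output. Hill modeling gave AC50.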

[14] = Cell Viability - LYMP2-010 (AID 981); further: nearly all actives have a fitted effect of over 55% in size
Outline: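 Steps: seed 2500 LYMP2-010 cells per well; incubate 5 hr at 37 C; add compound; incubate 24 hr at 37 C; add CellTiter-Glo, wait 30 min at room temperature; read luminescence. Concentration-response fitted to Hill equation for AC50.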

[15] = target: Glucocorticoid receptor (Homo sapiens) (UniProt P04150); test: qHTS assay for small molecule antagonists of glucocorticoid receptor signaling (AID 588533; active means well fitted inhibition curve with a large enough effect in the signal ratio, with a control signal flat, not every such curve was filed as active; the % refers to the signal ratio;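 further: cells stimulated with 2 nM dexamethasone as agonist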)
Outline: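 Antagonist-mode qHTS: compound titrations added to GRE-bla HeLa cells, then dexamethasone 2 nM final; 18 h, 37 C. CCF4 FRET fluorescence normalized to dexamethasone and DMSO; IC50 from Hill fit.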

[16] = target: Vitamin D3 receptor (Homo sapiens) (UniProt P11473); test: qHTS assay for small molecule agonists of vitamin D receptor signaling (AID 588543; calls by dose curve)
Outline: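 Measured: β-lactamase reporter activity (CCF4, 405 nm excitation, 460/530 nm emission) in HEK293T VDR-UAS-bla cells after 16 h compound exposure at 37 °C. Normalization against 50 nM 1α,25-dihydroxyvitamin D3 and DMSO; Hill-fit EC50.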

[17] = qHTS assay for small molecule activators of the p53 signaling pathway (AID 651743; active means well fitted activation curve with a large enough effect in the signal ratio, not every such curve was filed as active; the % refers to the signal ratio); conditions: HCT-116 p53RE-bla, beta-lactamase FRET ratio, 16 h; activation: stronger effect = higher value
Outline: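 After 16 hours compound treatment at 37 C, HCT-116 cells stably expressing p53RE-driven beta-lactamase were loaded with LiveBLAzer B/G FRET substrate for 2 hours at room temperature. Fluorescence intensity served as the p53 activation read-out.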

[18] = Cell Viability - LYMP2-005 (AID 967)
Outline: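 Luciferase-based ATP quantitation served as the viability measure in human lymphoblastoid LYMP2-005 cells exposed to test compounds for 24 h at 37 C in complete culture medium. Potency (AC50) was obtained by fitting concentration-response curves with the Hill equation.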

[19] = target: Estrogen receptor (Homo sapiens) (UniProt P03372); test: qHTS assay for small molecule antagonists of estrogen receptor alpha signaling (AID 588513; active means well fitted curve in the direction sought with a large enough effect in the signal ratio, with a control signal flat, not every such curve was filed as active; the % refers to the signal ratio)
Outline: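 Antagonist-mode qHTS in ER-alpha-UAS-bla HEK 293 cells: compound titration, 0.5nM estradiol for 18 h, CCF4 fluorescence, Hill-derived IC50.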

[20] = target: Glucocorticoid receptor (Homo sapiens) (UniProt P04150); test: qHTS assay for small molecule agonists of glucocorticoid receptor signaling (AID 588532; active means well fitted curve in the direction sought with a large enough effect in the signal ratio, with a control signal flat; the % refers to the signal ratio); conditions: HeLa MMTV-bla, beta-lactamase ratio, agonist, 18 h; stronger effect = higher value; percent of dexamethasone control, DMSO zero
Outline: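 Quantitative HTS using CellSensor MMTV-bla HeLa cells in charcoal/dextran-treated serum; compounds tested up to 92 uM. After 18 h at 37 C, CCF4 dye reported reporter induction.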

Sequence of Peroxisome proliferator-activated receptor gamma (Homo sapiens) (P37231 whole entry, looked up): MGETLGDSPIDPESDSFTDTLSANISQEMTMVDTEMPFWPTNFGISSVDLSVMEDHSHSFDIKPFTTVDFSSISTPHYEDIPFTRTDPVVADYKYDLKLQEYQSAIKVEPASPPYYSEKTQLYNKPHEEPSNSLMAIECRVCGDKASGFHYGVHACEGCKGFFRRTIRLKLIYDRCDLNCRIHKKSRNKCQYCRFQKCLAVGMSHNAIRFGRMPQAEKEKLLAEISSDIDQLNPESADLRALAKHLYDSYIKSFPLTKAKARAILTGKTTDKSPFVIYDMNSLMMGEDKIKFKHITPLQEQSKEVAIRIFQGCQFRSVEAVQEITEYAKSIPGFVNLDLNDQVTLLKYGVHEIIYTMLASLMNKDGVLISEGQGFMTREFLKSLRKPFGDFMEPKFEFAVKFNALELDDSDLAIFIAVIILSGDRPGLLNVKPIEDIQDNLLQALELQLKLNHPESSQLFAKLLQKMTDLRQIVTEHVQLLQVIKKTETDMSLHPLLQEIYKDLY
Sequence of Estrogen receptor (Homo sapiens) (P03372 whole entry, looked up): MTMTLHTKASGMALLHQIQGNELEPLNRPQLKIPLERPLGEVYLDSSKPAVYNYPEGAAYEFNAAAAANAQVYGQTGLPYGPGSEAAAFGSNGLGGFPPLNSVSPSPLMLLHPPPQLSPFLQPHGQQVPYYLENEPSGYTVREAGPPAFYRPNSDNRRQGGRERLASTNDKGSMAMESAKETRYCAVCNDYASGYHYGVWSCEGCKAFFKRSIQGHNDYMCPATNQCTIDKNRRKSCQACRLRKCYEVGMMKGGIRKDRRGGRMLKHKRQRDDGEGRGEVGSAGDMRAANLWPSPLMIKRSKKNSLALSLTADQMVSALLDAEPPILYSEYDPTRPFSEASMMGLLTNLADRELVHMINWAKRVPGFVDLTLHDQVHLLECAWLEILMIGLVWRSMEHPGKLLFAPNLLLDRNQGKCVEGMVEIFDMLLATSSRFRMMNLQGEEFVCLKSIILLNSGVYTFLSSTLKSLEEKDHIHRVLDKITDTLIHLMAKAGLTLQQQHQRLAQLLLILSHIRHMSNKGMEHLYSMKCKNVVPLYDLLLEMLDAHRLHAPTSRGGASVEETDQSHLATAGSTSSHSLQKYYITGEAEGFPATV
Sequence of Peroxisome proliferator-activated receptor delta (Homo sapiens) (Q03181 whole entry, looked up): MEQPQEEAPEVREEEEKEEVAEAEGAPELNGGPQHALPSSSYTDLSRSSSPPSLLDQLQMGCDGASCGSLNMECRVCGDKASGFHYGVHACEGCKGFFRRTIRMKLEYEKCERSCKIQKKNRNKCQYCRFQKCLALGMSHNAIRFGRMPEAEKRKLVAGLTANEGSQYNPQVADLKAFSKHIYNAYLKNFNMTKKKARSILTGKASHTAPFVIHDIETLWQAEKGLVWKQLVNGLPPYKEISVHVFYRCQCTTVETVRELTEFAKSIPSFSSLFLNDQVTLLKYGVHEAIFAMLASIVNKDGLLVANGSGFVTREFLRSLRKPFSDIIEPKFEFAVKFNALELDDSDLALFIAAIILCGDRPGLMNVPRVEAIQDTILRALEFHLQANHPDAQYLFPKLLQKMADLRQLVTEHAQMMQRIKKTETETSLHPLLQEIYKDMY
Sequence of Thyroid hormone receptor beta (Homo sapiens) (P10828 whole entry, looked up): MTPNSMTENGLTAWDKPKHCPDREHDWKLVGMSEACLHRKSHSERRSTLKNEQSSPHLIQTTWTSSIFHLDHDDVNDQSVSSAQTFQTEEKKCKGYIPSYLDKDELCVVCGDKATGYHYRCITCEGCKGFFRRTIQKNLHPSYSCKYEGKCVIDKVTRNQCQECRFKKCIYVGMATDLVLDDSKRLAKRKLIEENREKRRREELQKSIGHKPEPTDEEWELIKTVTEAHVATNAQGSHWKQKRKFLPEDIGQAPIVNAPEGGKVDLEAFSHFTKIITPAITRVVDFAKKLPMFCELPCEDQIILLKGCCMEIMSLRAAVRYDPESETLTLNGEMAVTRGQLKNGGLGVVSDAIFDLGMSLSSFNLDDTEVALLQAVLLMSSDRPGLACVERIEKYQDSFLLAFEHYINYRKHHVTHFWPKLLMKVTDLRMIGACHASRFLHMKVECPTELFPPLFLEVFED
Sequence of Vitamin D3 receptor (Homo sapiens) (P11473 whole entry, looked up): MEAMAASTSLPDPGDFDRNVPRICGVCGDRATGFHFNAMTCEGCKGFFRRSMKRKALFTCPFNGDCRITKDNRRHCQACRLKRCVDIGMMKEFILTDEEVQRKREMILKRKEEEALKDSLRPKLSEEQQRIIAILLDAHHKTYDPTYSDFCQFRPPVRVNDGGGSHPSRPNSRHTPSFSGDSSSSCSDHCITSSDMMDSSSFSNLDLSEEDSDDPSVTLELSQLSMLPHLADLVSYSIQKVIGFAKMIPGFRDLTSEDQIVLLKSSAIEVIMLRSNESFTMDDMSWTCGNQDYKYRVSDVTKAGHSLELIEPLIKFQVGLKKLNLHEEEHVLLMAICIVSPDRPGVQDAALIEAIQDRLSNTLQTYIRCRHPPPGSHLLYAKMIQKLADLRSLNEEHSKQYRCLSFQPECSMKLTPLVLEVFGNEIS
Sequence of Glucocorticoid receptor (Homo sapiens) (P04150 whole entry, looked up): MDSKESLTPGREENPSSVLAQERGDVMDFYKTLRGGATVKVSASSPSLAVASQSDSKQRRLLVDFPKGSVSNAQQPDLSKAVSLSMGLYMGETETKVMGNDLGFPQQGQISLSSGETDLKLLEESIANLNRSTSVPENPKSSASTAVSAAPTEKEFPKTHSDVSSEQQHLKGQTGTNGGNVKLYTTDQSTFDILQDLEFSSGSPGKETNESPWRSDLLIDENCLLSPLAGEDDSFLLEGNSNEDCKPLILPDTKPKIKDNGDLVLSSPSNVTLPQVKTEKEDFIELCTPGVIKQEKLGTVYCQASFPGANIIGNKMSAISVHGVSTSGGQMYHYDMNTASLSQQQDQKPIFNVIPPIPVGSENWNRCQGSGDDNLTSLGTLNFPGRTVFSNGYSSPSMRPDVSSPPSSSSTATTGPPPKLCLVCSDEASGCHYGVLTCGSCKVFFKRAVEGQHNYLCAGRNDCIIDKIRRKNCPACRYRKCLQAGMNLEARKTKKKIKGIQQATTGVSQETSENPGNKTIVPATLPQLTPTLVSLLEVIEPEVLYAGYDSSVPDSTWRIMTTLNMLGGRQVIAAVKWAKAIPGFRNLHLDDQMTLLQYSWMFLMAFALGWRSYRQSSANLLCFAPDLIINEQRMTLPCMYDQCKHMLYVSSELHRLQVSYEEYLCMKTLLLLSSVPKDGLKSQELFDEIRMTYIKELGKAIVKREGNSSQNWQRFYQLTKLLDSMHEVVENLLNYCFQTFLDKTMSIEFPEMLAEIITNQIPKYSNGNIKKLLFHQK
Sequence of Bile acid receptor (Homo sapiens) (Q96RI1 whole entry, looked up): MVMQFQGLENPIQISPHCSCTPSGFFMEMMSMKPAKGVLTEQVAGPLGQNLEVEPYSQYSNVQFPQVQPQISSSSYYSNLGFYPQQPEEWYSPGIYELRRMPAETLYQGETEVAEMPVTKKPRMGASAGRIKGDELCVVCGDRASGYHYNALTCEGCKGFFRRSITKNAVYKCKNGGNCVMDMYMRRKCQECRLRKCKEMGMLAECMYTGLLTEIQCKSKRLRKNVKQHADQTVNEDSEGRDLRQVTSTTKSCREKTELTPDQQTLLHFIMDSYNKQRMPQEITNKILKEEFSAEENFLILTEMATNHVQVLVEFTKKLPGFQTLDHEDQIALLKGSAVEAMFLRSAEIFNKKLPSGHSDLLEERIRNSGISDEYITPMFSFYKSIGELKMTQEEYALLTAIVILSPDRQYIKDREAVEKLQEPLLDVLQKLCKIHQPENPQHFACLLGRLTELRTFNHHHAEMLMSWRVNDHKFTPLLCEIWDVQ

SMILES: CC(C)[C@]12CC(=O)[C@H](C)[C@H]1C2
- Potency [1]: inactive
- Potency [2]: inactive
- Potency [3]: inactive
- activation [4]: -2.27% (inactive) and 5.04% (inactive)
- outcome [5]: inactive
- max response [6]: 17.2% and -10.4%
- outcome [7]: inactive
- Potency [8]: inactive
- Potency [9]: inactive
- Potency [10]: inactive
- activation [11]: -0.354% (inactive) and -5.97% (inactive)
- activation [12]: -0.165% (inactive) and 1.56% (inactive)

SMILES: N#CCCCCC#N
- Potency [2]: inactive
- Potency [13]: inactive
- Potency [14]: inactive
- activation [4]: -2.39% (inactive)
- outcome [15]: inactive
- outcome [5]: inactive
- outcome [16]: inactive
- Potency [9]: inactive
- Potency [10]: inactive
- activation [17]: -0.437% (inactive)

SMILES: COc1ccccc1N
- Potency [1]: inactive
- Potency [13]: inactive
- Potency [14]: inactive
- Potency [8]: inactive
- Potency [9]: inactive
- activation [12]: -0.373% (inactive)

SMILES: c1ccc(OCC2CO2)cc1 (configuration not stated)
- Potency [2]: inactive
- Potency [13]: inactive
- Potency [18]: inactive
- Potency [14]: inactive
- Potency [3]: inactive
- outcome [15]: inactive
- Potency [10]: inactive
- activation [17]: -2.65% (inactive)
- activation [11]: 0.652% (inactive)
- activation [12]: 0.197% (inactive)

SMILES: OCCBr
- Potency [1]: inactive
- Potency [13]: inactive
- Potency [18]: inactive
- Potency [14]: inactive
- Potency [3]: inactive
- Potency [19]: inactive
- activation [4]: -2.65% (inactive)
- activation [20]: -2.73% (inactive)
- outcome [15]: inactive
- outcome [16]: inactive
- Potency [9]: inactive
- activation [11]: 0.0665% (inactive)

SMILES: CC[N+](=O)[O-]
- Potency [1]: inactive
- Potency [2]: inactive
- Potency [13]: inactive
- Potency [18]: inactive
- Potency [14]: inactive
- Potency [3]: inactive
- activation [20]: 5.8% (inactive)
- outcome [15]: inactive
- outcome [5]: inactive
- outcome [16]: inactive
- Potency [10]: inactive
- activation [17]: -3.29% (inactive)
- activation [11]: 1.19% (inactive)
- activation [12]: -0.343% (inactive)

SMILES: OCC(Cl)CCl (configuration not stated)
- Potency [2]: inactive
- Potency [13]: inactive
- Potency [18]: inactive
- Potency [14]: inactive
- Potency [3]: inactive
- Potency [19]: inactive
- activation [20]: 11.4% (inactive)
- outcome [15]: inactive
- outcome [5]: inactive
- max response [6]: -16%
- outcome [7]: inactive
- outcome [16]: inactive
- Potency [9]: inactive
- activation [11]: 0.192% (inactive)
- activation [12]: 1.02% (inactive)

SMILES: COC(=O)Nc1cccc(OC(=O)Nc2cccc(C)c2)c1
- Potency [1]: inactive
- Potency [13]: inactive
- Potency [18]: inactive
- Potency [14]: inactive
- Potency [3]: inactive
- activation [4]: 0.654% (inactive)
- outcome [15]: inactive
- outcome [5]: inactive
- Potency [9]: inactive
- activation [17]: -2.65% (inactive)
- activation [11]: -1.26% (inactive)

SMILES: C=CC(=O)OCC(CC)CCCC (configuration not stated)
- Potency [1]: inactive
- Potency [13]: inactive
- Potency [18]: inactive
- Potency [3]: inactive
- activation [20]: -0.1% (inactive) and -12.6% (inactive)
- outcome [15]: inactive
- outcome [5]: inactive
- max response [6]: 10.4% and 11.2%
- outcome [7]: inactive
- Potency [8]: inactive
- outcome [16]: inactive
- Potency [9]: inactive
- Potency [10]: inactive
- activation [17]: 0.81% (inactive) and 5.58% (inactive)
- activation [11]: -0.0286% (inactive) and 0.831% (inactive)

SMILES: Nc1ccc(-c2ccccc2)cc1
- Potency [1]: inactive
- Potency [13]: inactive
- Potency [18]: inactive
- Potency [14]: inactive
- Potency [3]: inactive
- Potency [19]: inactive
- outcome [5]: inactive
- outcome [16]: inactive
- Potency [9]: inactive
- activation [17]: -1.6% (inactive)
- activation [11]: -0.257% (inactive)
- activation [12]: 12.6% (inactive)

SMILES: Clc1cc(Cl)c(Cl)c(Cl)c1
- Potency [1]: inactive
- Potency [2]: inactive
- Potency [13]: inactive
- Potency [18]: inactive
- Potency [14]: inactive
- Potency [3]: inactive
- outcome [5]: inactive
- outcome [16]: inactive
- Potency [9]: inactive
- activation [11]: -0.964% (inactive)

SMILES: CN(C)C(=O)Nc1cccc(C(F)(F)F)c1
- Potency [1]: inactive
- Potency [2]: inactive
- Potency [13]: inactive
- Potency [18]: inactive
- Potency [14]: inactive
- outcome [5]: inactive
- max response [6]: -0.756% and 6.11%
- outcome [7]: inactive
- Potency [8]: inactive
- outcome [16]: inactive
- Potency [9]: inactive
- Potency [10]: inactive
- activation [17]: 0.966% (inactive) and 0.726% (inactive)
- activation [11]: 0.0409% (inactive) and 1.96% (inactive)
- activation [12]: -0.624% (inactive) and 0.852% (inactive)

SMILES: Nc1ccc(Cl)c(Cl)c1
- Potency [1]: inactive
- Potency [2]: inactive
- Potency [18]: inactive
- Potency [14]: inactive
- Potency [3]: inactive
- outcome [5]: inactive
- max response [6]: -10.6%
- outcome [7]: inactive
- outcome [16]: inactive
- Potency [9]: inactive
- activation [11]: 0.145% (inactive)

SMILES: C=C(C)CCl
- Potency [2]: inactive
- Potency [13]: inactive
- Potency [18]: inactive
- Potency [14]: inactive
- Potency [19]: inactive
- activation [4]: -1.8% (inactive)
- outcome [15]: inactive
- outcome [5]: inactive
- max response [6]: 2.33%
- outcome [7]: inactive
- Potency [9]: inactive
- Potency [10]: inactive
- activation [17]: -3.39% (inactive)
- activation [11]: -0.185% (inactive)
